Laboratory results published in PMC5540273 (PLoS ONE, 2017).

Experiments:
Conditions in all cases: concentration: 1 μM, replicates: in singlicate; n = 1
ULK3 = tested on: ULK3
VEGFR2 = tested on: T1, VEGFR2
T1 construct: gene KDR

VPS34 = tested on: T2, VPS34
T2 construct: gene PIK3C3

VRK2 = tested on: VRK2
WEE1 = tested on: WEE1
WEE2 = tested on: WEE2
WNK1 = tested on: WNK1
WNK2 = tested on: WNK2
WNK3 = tested on: WNK3
WNK4 = tested on: WNK4
YANK1 = tested on: T3, YANK1
T3 construct: gene STK32A

YANK2 = tested on: T4, YANK2
T4 construct: gene STK32B

YANK3 = tested on: T5, YANK3
T5 construct: gene STK32C

YES = tested on: T6, YES
T6 construct: gene YES1

YSK1 = tested on: T7, YSK1
T7 construct: gene STK25

YSK4 = tested on: T8, YSK4
T8 construct: gene MAP3K19

ZAK = tested on: ZAK
ZAP70 = tested on: ZAP70
p38-alpha = tested on: T9, p38-alpha
T9 construct: gene MAPK14

p38-beta = tested on: T10, p38-beta
T10 construct: gene MAPK11
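Note: KINOMEscan kinase panel screen.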

Row | SMILES | %Inh (ULK3) | %Inh (VEGFR2) | %Inh (VPS34) | %Inh (VRK2) | %Inh (WEE1) | %Inh (WEE2) | %Inh (WNK1) | %Inh (WNK2) | %Inh (WNK3) | %Inh (WNK4) | %Inh (YANK1) | %Inh (YANK2) | %Inh (YANK3) | %Inh (YES) | %Inh (YSK1) | %Inh (YSK4) | %Inh (ZAK) | %Inh (ZAP70) | %Inh (p38-alpha) | %Inh (p38-beta)
1 | CN(C)c1cc(-c2ccc3c(N)n[nH]c3c2)nc(N)n1 [GSK2219329] | 9% | 3% | 0% | 0% | 3% | 1% | 3% | 0% | 15% | 32% | 7% | 0% | 0% | 1% | 12% | 16% | 92.5% | 0% | 0% | 0%
2 | Fc1cccc(CSc2nnc(-c3ccc4c(c3)CCO4)o2)c1 | 11% | 0% | 13% | 5% | 0% | 16% | 0% | 14% | 0% | 0% | 16% | 12% | 0% | 8% | 0% | 20% | 0% | 0% | 0% | 16%
3 | COC(=O)c1c(-c2ccccc2)c2cc(Br)ccc2c(=O)n1Cc1ccc(NC(=O)CCC(=O)O)cc1 | 16% | 0% | 0% | 0% | 0% | 21% | 0% | 26% | 0% | 0% | 0% | 21% | 0% | 0% | 0% | 12% | 36% | 0% | 5% | 5%
4 | COc1cc(Nc2nccc(N3CCC(NC(=O)C(C)c4ccc(Cl)cc4)C3)n2)cc(OC)c1OC (centres unmarked) [GSK1379757] | 42% | 0% | 0% | 0% | 30% | 0% | 9% | 0% | 15% | 10% | 0% | 0% | 0% | 5% | 6% | 29% | 0% | 0% | 10% | 0%
5 | O=c1cc(N2CCOCC2)nc2n(Cc3ccc(F)c(Cl)c3)ccn12 [GSK2297099] | 8% | 4% | 95.2% | 0% | 2% | 3% | 8% | 4% | 5% | 6% | 1% | 11% | 0% | 11% | 18% | 6% | 5% | 0% | 0% | 0%
6 | COc1cc2ncn(-c3cc(OCc4ccncc4Br)c(C(N)=O)s3)c2cc1OC [GW854278] | 36% | 31% | 58% | 24% | 0% | 18% | 19% | 35% | 64% | 0% | 0% | 0% | 0% | 0% | 0% | 61% | 15% | 0% | 4% | 0%
7 | COc1cc2nccc(Nc3cccc(Oc4ccccc4)c3)c2cc1OC.Cl [GW284543] | 8% | 12% | 35% | 0% | 8% | 14% | 0% | 11% | 10% | 0% | 5% | 0% | 1% | 19% | 0% | 0% | 17% | 0% | 0% | 0%
8 | COc1ccc(-c2cc3c(C)nc(N)nc3n([C@H]3CC[C@H](OCCO)CC3)c2=O)cn1 | 3% | 0% | 0% | 0% | 0% | 0% | 0% | 0% | 0% | 0% | 14% | 0% | 0% | 0% | 0% | 0% | 1% | 0% | 0% | 0%
9 | COC(=O)c1c(-c2ccccc2)c2cc(C)ccc2c(=O)n1Cc1ccccc1 | 0% | 0% | 0% | 0% | 0% | 6% | 0% | 0% | 0% | 0% | 0% | 0% | 17% | 0% | 0% | 0% | 25% | 0% | 8% | 0%
10 | CCS(=O)(=O)c1ccc(OC)c(Nc2ncc(-c3ccc(F)cc3)o2)c1.Cl [GW591947] | 0% | 0% | 21% | 0% | 12% | 0% | 2% | 4% | 21% | 0% | 11% | 2% | 2% | 6% | 3% | 10% | 0% | 0% | 0% | 0%
